{"source": "paper PMC4336329", "about": "(PLoS ONE, 2015)", "note": "Among all 310,000 compounds or so, about 2,200 (0.71%) showed an effect of 50% or more. Effects have a minus sign here. This is one part of a sample in which strong results are shown more often than they occur.", "data": [{"target": "human ether-à-go-go-related gene (hERG) potassium channel (human, UniProt Q12809)", "sequence (Q12809 whole entry, looked up)": "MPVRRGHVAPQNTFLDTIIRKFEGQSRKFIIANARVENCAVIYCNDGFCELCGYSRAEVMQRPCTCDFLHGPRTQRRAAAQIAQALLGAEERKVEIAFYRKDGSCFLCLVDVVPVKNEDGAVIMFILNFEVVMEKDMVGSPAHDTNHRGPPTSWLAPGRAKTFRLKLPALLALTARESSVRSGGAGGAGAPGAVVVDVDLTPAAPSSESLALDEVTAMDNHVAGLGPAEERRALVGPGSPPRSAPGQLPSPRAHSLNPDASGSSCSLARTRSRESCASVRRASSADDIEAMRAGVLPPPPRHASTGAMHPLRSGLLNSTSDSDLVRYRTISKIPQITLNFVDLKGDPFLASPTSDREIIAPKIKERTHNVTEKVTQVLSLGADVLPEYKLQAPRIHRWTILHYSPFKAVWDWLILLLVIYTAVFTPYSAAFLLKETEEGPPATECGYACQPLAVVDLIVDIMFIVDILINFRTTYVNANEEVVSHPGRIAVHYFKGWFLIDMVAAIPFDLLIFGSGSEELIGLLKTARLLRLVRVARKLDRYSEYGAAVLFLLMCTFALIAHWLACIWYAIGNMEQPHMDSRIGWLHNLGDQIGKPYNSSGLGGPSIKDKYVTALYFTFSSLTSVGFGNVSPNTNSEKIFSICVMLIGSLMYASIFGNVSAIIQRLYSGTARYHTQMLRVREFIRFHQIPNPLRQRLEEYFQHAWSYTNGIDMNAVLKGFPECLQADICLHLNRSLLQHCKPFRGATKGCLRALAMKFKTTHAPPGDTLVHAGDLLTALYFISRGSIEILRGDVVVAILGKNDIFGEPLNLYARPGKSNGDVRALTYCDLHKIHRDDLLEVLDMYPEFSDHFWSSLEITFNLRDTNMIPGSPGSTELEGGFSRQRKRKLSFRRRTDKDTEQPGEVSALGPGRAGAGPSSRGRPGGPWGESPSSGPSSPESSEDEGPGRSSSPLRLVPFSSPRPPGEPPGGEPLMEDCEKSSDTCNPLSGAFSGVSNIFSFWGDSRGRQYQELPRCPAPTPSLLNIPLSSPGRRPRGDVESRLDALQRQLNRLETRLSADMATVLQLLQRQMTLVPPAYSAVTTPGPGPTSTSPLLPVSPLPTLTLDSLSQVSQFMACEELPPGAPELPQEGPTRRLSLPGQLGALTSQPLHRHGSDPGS", "test": "primary screen, population patch clamp on CHO cells stably expressing hERG; higher = less effect of the substance", "method": "Briefly, Chinese hamster ovary (CHO) cells stably expressing the hERG channel were dislodged from tissue culture flasks and dispensed into PPC plates. […] During the recording, background leak currents were estimated by a 100 ms step to -80 mV from an initial holding potential of -70 mV and subtracted from the subsequent current measurement. The campaign was conducted in two phases using slight differences in recording protocol. In the first phase, the initial voltage pulse used a 100 ms step to -30 mV from a holding potential of -70 mV, a 2 s conditioning step to +25 mV, and a 2 s test step to -30 mV. During the second phase of the screen, the potential during the conditioning step was raised to +45 mV. In both phases of the campaign, a secondary voltage pulse was applied using the same parameters as the second phase initial pulse. The initial and secondary pulses were applied in the absence of compound, and upon application of 1 μM and 10 μM test concentrations. Small molecule effects on hERG current density were quantified by […].", "units": {"hERG current change (%, negative = inhibition) at 1uM": "%"}, "values": [{"smiles": "COc1ccc(-n2c(=O)c3c4c(sc3n3c(=S)[nH]nc23)CCC4)cc1", "hERG current change (%, negative = inhibition) at 1uM": 9.01}, {"smiles": "CCOCCCNC(=O)CNC(=S)N(Cc1ccccc1F)C1CCCCC1", "hERG current change (%, negative = inhibition) at 1uM": -6.79}, {"smiles": "O=C(Nc1ccc(F)cc1)N1CCCC(c2nc3c(nnn3Cc3ccccc3Cl)c(=O)[nH]2)C1", "note": "(stereo not drawn)", "hERG current change (%, negative = inhibition) at 1uM": 13.4}, {"smiles": "CCCn1c(SCC(=O)Nc2cccc(C(=O)OC)c2)nnc1-c1cccnc1", "hERG current change (%, negative = inhibition) at 1uM": -22.5}, {"smiles": "Cc1[nH]c(=O)[nH]c(=O)c1S(=O)(=O)Nc1cccc([N+](=O)[O-])c1C", "hERG current change (%, negative = inhibition) at 1uM": 11.5}, {"smiles": "COc1cccc2sc(NN)nc12", "hERG current change (%, negative = inhibition) at 1uM": 0.731}, {"smiles": "CC(=O)Nc1cccc(NC(=O)CSc2nccn2Cc2ccccc2)c1", "hERG current change (%, negative = inhibition) at 1uM": 14.4}, {"smiles": "CN1CCC(=NOc2ccc([N+](=O)[O-])cc2)CC1", "hERG current change (%, negative = inhibition) at 1uM": -56}, {"smiles": "O=C(CC1OC(=O)c2ccccc21)Nc1cccc(S(=O)(=O)N2CCCCCC2)c1", "note": "(stereo not drawn)", "hERG current change (%, negative = inhibition) at 1uM": 0.598}, {"smiles": "O=C(CNC(=O)c1ccc(Br)cc1)NCC(=O)OCC(=O)c1ccccc1", "hERG current change (%, negative = inhibition) at 1uM": 9.69}, {"smiles": "Cc1ccc(NC(=O)N(Cc2nc3ccccc3c(=O)[nH]2)Cc2cccs2)cc1", "hERG current change (%, negative = inhibition) at 1uM": 5.74}, {"smiles": "CCOC(=O)Cn1ncc2c3ccccc3n(CC(=O)OCC)c2c1=O", "hERG current change (%, negative = inhibition) at 1uM": 13.4}, {"smiles": "Cc1ccc(N(CC(=O)NCc2cccnc2)S(C)(=O)=O)cc1C", "hERG current change (%, negative = inhibition) at 1uM": 12.4}, {"smiles": "CC(C)OCCCn1c(=N)c(S(=O)(=O)c2ccccc2)cc2c(=O)n3ccccc3nc21", "hERG current change (%, negative = inhibition) at 1uM": -0.118}, {"smiles": "Nc1nc(N2CCCCC2)nc(N2CCCCC2)n1", "hERG current change (%, negative = inhibition) at 1uM": -78.5}, {"smiles": "COCCSc1nnc(NC(=O)C2CC(=O)N(C3CCCC3)C2)s1", "note": "(stereo not drawn)", "hERG current change (%, negative = inhibition) at 1uM": 16}, {"smiles": "CCOCCCN(C)C1CCN(C(=O)c2oc3ccccc3c2NC(=O)Cc2ccc(F)cc2)CC1", "hERG current change (%, negative = inhibition) at 1uM": -85.2}, {"smiles": "Br.Cc1ccc(C)c(C(=O)CN2C3=NCCCN3c3ccccc32)c1", "hERG current change (%, negative = inhibition) at 1uM": -43}, {"smiles": "C=CCOc1ccccc1CNCCc1ccc(S(N)(=O)=O)cc1.Cl", "hERG current change (%, negative = inhibition) at 1uM": -6.97}, {"smiles": "COc1ccc2oc(=O)cc(-c3cc4ccccc4o3)c2c1", "hERG current change (%, negative = inhibition) at 1uM": -1.03}, {"smiles": "Cc1ccc(-c2cc(-c3ccccc3)cc(-c3ccccc3)[n+]2-c2ccc(C(=O)O)cc2)cc1.[O-][Cl+3]([O-])([O-])[O-]", "hERG current change (%, negative = inhibition) at 1uM": 7.88}, {"smiles": "Cc1ccc(CNC(=O)C2CCCC2)cc1", "hERG current change (%, negative = inhibition) at 1uM": 10.4}, {"smiles": "CCc1ccc(CN2CCC(Oc3ccc(C(=O)N4CCCCC4)cc3)CC2)cc1", "hERG current change (%, negative = inhibition) at 1uM": -61.5}, {"smiles": "COc1ccc(C(=O)c2c3ccc(C(F)(F)F)cc3[n+]([O-])n2CCC[NH3+])cc1.[Cl-]", "hERG current change (%, negative = inhibition) at 1uM": -63}, {"smiles": "CCN(C(=O)C1=COCCO1)c1nc2c(C)cccc2s1", "hERG current change (%, negative = inhibition) at 1uM": 0.721}, {"smiles": "O=C(Nc1ccccc1)C1=C[C@H](c2ccccc2)C[C@H](OCCCCO)O1", "hERG current change (%, negative = inhibition) at 1uM": 12.7}, {"smiles": "CCN(CC(=O)Nc1ccc(OC(F)F)cc1)C1CCCCC1", "hERG current change (%, negative = inhibition) at 1uM": -61.6}, {"smiles": "Cc1nc(C)c(C(=O)Nc2nc3c(C)cccc3s2)o1", "hERG current change (%, negative = inhibition) at 1uM": -4.12}, {"smiles": "COc1ccc(NS(=O)(=O)c2cccs2)cc1S(=O)(=O)N1CCOCC1", "hERG current change (%, negative = inhibition) at 1uM": 14.7}, {"smiles": "Cc1occc1-c1nnc(SCC(=O)NCc2cccs2)n1-c1ccc(F)cc1", "hERG current change (%, negative = inhibition) at 1uM": -14}, {"smiles": "O=C(O)C(=O)O.O=[N+]([O-])c1ccc(S(=O)(=O)N2CCN(C3CCN(Cc4ccccc4)CC3)CC2)cc1", "hERG current change (%, negative = inhibition) at 1uM": -78.1}, {"smiles": "N#Cc1ccc(/C=C/C(=O)c2ccco2)cc1", "hERG current change (%, negative = inhibition) at 1uM": 5.85}, {"smiles": "N#Cc1ccc(S(=O)(=O)NCC(=O)OCC(=O)NCCc2ccccc2)cc1", "hERG current change (%, negative = inhibition) at 1uM": 14.7}, {"smiles": "Cc1ccccc1CNC(=O)Cc1ccccc1[N+](=O)[O-]", "hERG current change (%, negative = inhibition) at 1uM": 0.014}, {"smiles": "O=C(c1ccc(OC2CCN(C/C=C/c3ccccc3)CC2)cc1)N1CCCC1", "hERG current change (%, negative = inhibition) at 1uM": -27.1}, {"smiles": "CC1CCC(NC(=O)Cn2cnc3sccc3c2=O)CC1", "note": "(stereo not drawn)", "hERG current change (%, negative = inhibition) at 1uM": 3.74}, {"smiles": "OCC1(CCOc2ccccc2)CCN(Cc2ccccc2OC(F)F)CC1", "hERG current change (%, negative = inhibition) at 1uM": -54.4}, {"smiles": "CCCCN(CC)CCCNC(=O)c1cn(-c2ccc(OC)cc2)c(=O)c2ccccc12", "hERG current change (%, negative = inhibition) at 1uM": -7.85}, {"smiles": "COc1ccccc1CNC(=O)C1CCCN(S(=O)(=O)c2cccc3cccnc23)C1", "note": "(stereo not drawn)", "hERG current change (%, negative = inhibition) at 1uM": 0.692}, {"smiles": "CCN(c1ccc(NC(=O)c2ccc(Cl)nc2)cc1)C(C)C", "hERG current change (%, negative = inhibition) at 1uM": 12.2}, {"smiles": "O=P(O)(O)C(O)C(F)(F)C(F)(F)C(F)(F)C(F)F", "note": "(stereo not drawn)", "hERG current change (%, negative = inhibition) at 1uM": 21.8}, {"smiles": "CN(C)c1cccc(C(=O)OC(C(=O)Nc2ccc(Cl)cc2C(F)(F)F)c2ccccc2)c1", "note": "(stereo not drawn)", "hERG current change (%, negative = inhibition) at 1uM": 0.322}, {"smiles": "COc1ccc(CNS(=O)(=O)c2ccc3c(c2)CC(C)N3C(=O)C2CC2)cc1", "note": "(stereo not drawn)", "hERG current change (%, negative = inhibition) at 1uM": 15.1}, {"smiles": "COCc1cc(=O)[nH]c(Nc2nc(C)c3cc(OC)ccc3n2)n1", "hERG current change (%, negative = inhibition) at 1uM": 10}, {"smiles": "Cc1ccccc1NC(=O)c1cccc2c1C(=O)N(C1CCCCC1)C2", "hERG current change (%, negative = inhibition) at 1uM": 15}, {"smiles": "Cc1ccc(C(=O)C(C)OC(=O)c2ccccc2[N+](=O)[O-])cc1", "note": "(stereo not drawn)", "hERG current change (%, negative = inhibition) at 1uM": 8}, {"smiles": "CC1(C)CC(=O)c2cc(OCC(=O)NCCCN3CCN(c4ccc(F)cc4)CC3)ccc2O1", "hERG current change (%, negative = inhibition) at 1uM": -60.3}, {"smiles": "Cc1cc(S(=O)(=O)Nc2ccc(C(=O)NCC3(N(C)C)CCCCC3)cc2)ccc1F", "hERG current change (%, negative = inhibition) at 1uM": -7.71}, {"smiles": "CCN1CCN(c2oc(COc3ccc(Cl)cc3)nc2C#N)CC1", "hERG current change (%, negative = inhibition) at 1uM": -79.3}, {"smiles": "O=[N+]([O-])c1ccc(N2CCN(c3ccccc3)CC2)cc1", "hERG current change (%, negative = inhibition) at 1uM": 9.45}, {"smiles": "COc1cc(NC(=O)c2sc3nc(C)nc(N4CCOCC4)c3c2C)cc(OC)c1OC", "hERG current change (%, negative = inhibition) at 1uM": 30.1}, {"smiles": "COc1ccccc1C1CCN(Cc2ccccc2)CC1", "hERG current change (%, negative = inhibition) at 1uM": 8.45}, {"smiles": "CCn1cc(C2=NC(CCSC)CO2)c2ccccc21", "note": "(stereo not drawn)", "hERG current change (%, negative = inhibition) at 1uM": 12}, {"smiles": "CC(OC(=O)c1ccco1)C(=O)Nc1ccc(Cl)cn1", "note": "(stereo not drawn)", "hERG current change (%, negative = inhibition) at 1uM": 5.93}, {"smiles": "CCOC(=O)c1oc2ccccc2c1CN1CCOCC1.Cl", "hERG current change (%, negative = inhibition) at 1uM": -5.9}, {"smiles": "CCOC(=O)c1nc2cc3n(c(C)c-2c1C)C(C)C(CC)=C3C.Cl", "note": "(stereo not drawn)", "hERG current change (%, negative = inhibition) at 1uM": -39.5}, {"smiles": "Cc1ccc(C(=O)N/C(=C\\c2cccs2)C(=O)N2CCOCC2)cc1C", "hERG current change (%, negative = inhibition) at 1uM": 1.26}]}]}
